12-LOX inh – Primary qHTS assay for inhibitors of human arachidonate 12S-lipoxygenase (ALOX12): Round 2 | Polyunsaturated fatty acid lipoxygenase ALOX12 (Homo sapiens), P18054 | purified 12hLO, xylenol orange hydroperoxide absorbance | Potency, µM (highest dose often 108 µM), for inactives: top-dose activity change, negative = inhibition, most hits filed as inhibitors | hit rate 1.1% among 580,000; further: on the % scale 0 is the no-effect control and ±100 the full control effect
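Purified human 12hLO (150 nM final) in 25 mM Hepes, 0.01% Triton X-100, pH 7.0 was preincubated 15 min at room temperature with compound. Then 40 uM arachidonic acid was added, 30 min. Hydroperoxide was read by Fe-XO absorbance ratio 573/405 nm.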
JMJD2A Tudor – qHTS Assay for Inhibitors of JMJD2A-Tudor Domain | Lysine-specific demethylase 4A (Homo sapiens), O75164 | Potency, µM (doses to about 114 µM), inactives show at the highest dose activity change, negative = inhibition, hits mostly inhibitors | hit rate 4.4% among 390,000 | AlphaScreen JMJD2A-Tudor / H3K4me3 peptide binding | AID 504339, 2011; further: on the % scale 0 is the no-effect control and ±100 the full control effect; nearly all actives have a fitted effect of over 50% in size
Target sequence (O75164 whole entry, looked up, the tested form may be a part): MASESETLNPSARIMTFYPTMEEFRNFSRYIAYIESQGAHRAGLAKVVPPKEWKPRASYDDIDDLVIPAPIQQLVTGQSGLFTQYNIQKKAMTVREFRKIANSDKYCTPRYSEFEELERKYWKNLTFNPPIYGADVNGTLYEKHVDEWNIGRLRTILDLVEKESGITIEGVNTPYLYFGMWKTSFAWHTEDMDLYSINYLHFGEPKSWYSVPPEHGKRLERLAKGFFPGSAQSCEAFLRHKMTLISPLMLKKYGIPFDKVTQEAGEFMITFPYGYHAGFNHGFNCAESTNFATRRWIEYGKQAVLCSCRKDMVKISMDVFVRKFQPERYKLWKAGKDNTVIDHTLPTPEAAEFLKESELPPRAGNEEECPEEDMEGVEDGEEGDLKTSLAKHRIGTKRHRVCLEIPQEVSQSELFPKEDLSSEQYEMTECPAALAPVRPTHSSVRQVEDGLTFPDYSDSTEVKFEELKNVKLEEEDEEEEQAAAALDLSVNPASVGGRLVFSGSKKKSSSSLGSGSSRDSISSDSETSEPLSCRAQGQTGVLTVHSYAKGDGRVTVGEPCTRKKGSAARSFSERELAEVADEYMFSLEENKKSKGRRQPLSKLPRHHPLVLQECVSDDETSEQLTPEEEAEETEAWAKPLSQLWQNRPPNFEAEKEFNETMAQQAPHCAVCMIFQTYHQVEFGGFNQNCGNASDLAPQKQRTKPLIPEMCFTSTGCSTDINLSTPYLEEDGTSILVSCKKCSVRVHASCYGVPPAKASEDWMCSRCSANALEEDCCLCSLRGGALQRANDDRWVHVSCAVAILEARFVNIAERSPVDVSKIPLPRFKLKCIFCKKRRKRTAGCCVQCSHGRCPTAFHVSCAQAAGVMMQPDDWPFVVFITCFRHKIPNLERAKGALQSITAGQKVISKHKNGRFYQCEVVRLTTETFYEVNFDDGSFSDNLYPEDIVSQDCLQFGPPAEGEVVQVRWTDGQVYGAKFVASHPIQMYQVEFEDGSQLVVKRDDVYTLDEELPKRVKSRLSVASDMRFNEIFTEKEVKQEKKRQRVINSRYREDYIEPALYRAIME
G9a block – qHTS Assay for Inhibitors of Histone Lysine Methyltransferase G9a; hit rate 8.8% among 350,000; Histone-lysine N-methyltransferase EHMT2 (Homo sapiens), Q96KQ7; Potency, µM (titrated, usually from 102 µM), for the others: top-dose activity, negative = inhibition, usual class: inhibitors; G9a H3K9 monomethylation, AlphaScreen, 2 h; AID 504332, 2011; further: on the % scale 0 is the no-effect control and ±100 the full control effect; nearly all actives have a fitted effect of over 75% in size
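AlphaScreen read-out: biotin-H3K9 peptide (500 nM) methylation by 20 nM enzyme with 20 uM SAM, 2 h at room temperature after 15 min compound preincubation; anti-monomethyl H3K9 antibody plus donor/acceptor beads, 10 min dark.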
BAZ2B block – qHTS Assay for Inhibitors of BAZ2B. AlphaScreen BAZ2B-H3K14Ac peptide displacement. Potency, µM (highest dose often 114 µM), for the others: top-dose activity change, negative = inhibition, hits mostly inhibitors. hit rate 4.4% among 360,000. AID 504333, 2011; further: on the % scale 0 is the no-effect control and ±100 the full control effect; nearly all actives have a fitted effect of over 60% in size
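Multi-concentration screen (max 110 uM) measuring displacement of acetylated histone H3 peptide from BAZ2B by AlphaScreen, using 50 nM protein, 50 nM peptide and 10 ug/mL streptavidin donor plus Ni-chelate acceptor beads.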
PLK1 PBD block – qHTS for Inhibitors of PLK1-PDB (polo-like kinase 1 - polo-box domain): Primary Screen. Serine/threonine-protein kinase PLK1 (Homo sapiens), P53350. AID 720504, 2013. Plk1 PBD binding of FITC phosphopeptide, fluorescence polarization. hit rate 2.8% among 360,000. Potency, µM, inactives show max response, negative = inhibition, hits mostly inhibitors; further: series mostly up to about 57 µM; on the % scale 0 is the no-effect control and ±100 the full control effect; nearly all actives have a fitted effect of over 65% in size
HP1b chromo inh – HTS for Inhibitors of HP1-beta Chromodomain Interactions with Methylated Histone Tails | Potency, µM (titrated, usually from 114 µM), for inactives: top-dose activity change, negative = inhibition, usual class: inhibitors | AlphaScreen HP1-beta / biotin-H3K9me3 peptide binding | AID 540317, 2011 | Chromobox protein homolog 1 (Homo sapiens), P83916 | hit rate 0.56% among 390,000; further: nearly all actives have a fitted effect of over 70% in size
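HP1-beta protein (50 nM final) preincubated 30 min at room temperature with biotinylated H3(1-18)K9me3 peptide (50 nM) in PBS pH 7.4, 0.01% Tween-20, then compound added for 30 min. AlphaScreen streptavidin donor/nickel chelate acceptor beads (10 ug/mL final), 30 min dark, luminescence read.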
* = called active by the depositor; ? = inconclusive; nt = no result given; [ ] = another dose, or the depositor's remark. An excerpt weighted towards active compounds, which were near 9% of everything screened. The call rests on the fitted dose curve; in most records, active means well fitted curve in the direction sought with a large enough effect; inconclusive means small, poorly fitted or top-dose-only effect, or another doubt; inactive means no such curve, though single readings can be large; an effect the other way counts as inactive or inconclusive. Potency means the concentration at half of the fitted maximal effect.

SMILES	12-LOX inh	JMJD2A Tudor	G9a block	BAZ2B block	PLK1 PBD block	HP1b chromo inh
CCN(CC)C1=CC(=[N+]2CCCC2)CC(C)(C)C1	?	1%	40µM*	-1%	-7%	2%
CNC(=S)N(Cc1ccco1)Cc1cc2cc3c(cc2[nH]c1=O)OCCO3	-17%	-28%	79µM*	-26%	27µM*	-10%
CCOC(=O)c1c(NC(=O)c2cc(-c3cccc(O)c3)on2)sc(C(C)=O)c1C	7%[57.4 µM]	-35%	?	?	-11%	64%
CC(=O)C1=C(O)C(=O)N(c2ccccn2)C1c1ccccc1[N+](=O)[O-] (centres undefined)	14µM*	20µM*	?	?	3.4µM*	29%
CSCCC(NC(=O)c1ccc(Cl)cc1Cl)C(=O)N1CC(C)OC(C)C1 (centres undefined)	13%	-12%	22%[12.7 µM]	-2%	-14%	32%
CCOc1nc(NCc2ccco2)nc(Nc2ccc(OC)cc2)n1	12%	-16%	?	50µM*	-2%	-7%
O=S(=O)(c1ccc2c(c1)CCC2)N1CCCCC1c1nc(CCOCC2CC2)no1 (centres undefined)	2%	nt	nt	nt	nt	nt
CC(=O)c1c(C)[nH]c(C(=O)CSc2nnc(-c3cccs3)n2Cc2ccccc2)c1C	18%	?	-11%[12.7 µM]	-35%	17µM*	-22%
O=C(CSc1oc(-c2ccco2)nc1S(=O)(=O)c1ccc(Cl)cc1)NCC1CCCO1 (centres undefined)	7.9µM*	?	45µM*	-1%	?	2%
CN(C)c1ccc(S(=O)(=O)N2CCCCC2)cc1NC(=O)CN1C(=O)NC(C)(c2ccccc2)C1=O (centres undefined)	?	-25%	?	-38%	0%	10%
O=C(c1ccccc1)N1CCCC(n2cc(-c3nc(-c4ccccc4)no3)nn2)C1 (centres undefined)	3%	nt	nt	nt	nt	nt
O=C(NCc1ccccc1)c1ccnc(-c2nnc3ccc(N4CCOCC4)nn23)c1	25%[176 µM]	nt	nt	nt	nt	nt
O=C(O)CCCC(=O)NNc1ncnc2ccccc12	-8%	3.2µM*	0%[59 µM]	8%	2%	10%
COc1ccccc1N1CCN([C@@H]2[C@H](O)[C@H](CO)O[C@@H]2CNC(=O)c2ccccc2)CC1	22µM*	nt	nt	nt	nt	nt
CCOC(=O)CNC(=O)c1sc2ncnc(N3CCc4ccccc4C3)c2c1C	0%	-19%	?	-5%	-11%	2%
COc1cc(F)ccc1-c1ccnc2nc(C3CCC3)nn12	27%	nt	nt	nt	nt	nt
CCN(CC)S(=O)(=O)c1ccc(N2CCOCC2)c(NS(=O)(=O)c2ccc(C(C)C)cc2)c1	-18%	25µM*	21%	7%	?	?
CC1(C)CC(=O)C=C(N2CCNCC2)C1	14%	-14%	21%[59 µM]	29%	-6%	7%
COC(=O)c1cc(C)sc1NC(=S)N1CCN(CCc2ccccc2)CC1	-9%	-28%	?	?	?	-11%
COC(=O)C1=C(C)N(Cc2ccccc2)C(=O)N[C@H]1c1cccs1	-19%	-27%	29%[59 µM]	-2%	-8%	15%
Cc1ccc(CC(CC(=O)NCCc2ccc3c(c2)OCO3)C(=O)O)cc1 (centres undefined)	-28%	12%	-50%	5%	1%	37%
Cc1csc(N/N=C/c2ccc(O)c([N+](=O)[O-])c2)n1	?	45µM*	14µM*	4.5µM*	?	?
Cc1ccc(C)c(N2N=C(C(=O)OCc3nnc(-c4ccccc4Br)o3)CCC2=O)c1	6%	nt	nt	nt	-4%	nt
CCOc1ccc(NC(=O)Cn2c(C)ccc(NC(=O)Nc3cccc(C)c3)c2=O)cc1	-17%	nt	nt	nt	nt	nt
Cc1cc2cc(CNC(=S)NCc3ccccc3)ccc2n1C	40µM*	50µM*	?	25µM*	-1%	?
SMILES	12-LOX inh	JMJD2A Tudor	G9a block	BAZ2B block	PLK1 PBD block	HP1b chromo inh
[O-][N+]1=c2ccc(Nc3ccccc3)cc2=NC12CCCCC2	0%	40µM*	nt	20µM*	-17%	?
CCc1nnc(NC(=O)C2(C)COC(c3ccc(OC)cc3)OC2)s1 (centres undefined)	5%	-17%	-45%	5%	-9%	19%
CC(C)CC(NC(N)=O)C(=O)OCC(=O)Nc1ccc(OC(F)F)cc1 (centres undefined)	-14%	40µM*	-7%	-9%	24µM*	3%
COCC(C)n1c(SCC(=O)NC(=O)Cc2ccccc2)nc2ccccc2c1=O (centres undefined)	-11%	-11%	-8%[59 µM]	5%	-8%	26%
COc1ccc(NS(=O)(=O)c2ccc(N3CCOCC3)c(NC(=O)C(C)C)c2)cc1	-18%	-4%	-1%	nt	-1%	23%
CCOc1cc(C(=S)N2CCOCC2)ccc1OC(=O)c1ccc(C)cc1	-15%	?	45µM*	-32%	-20%	-21%
CCOC(=O)C1CCN(S(=O)(=O)c2ccc3c4c2CC(=O)N4CC(C)S3)CC1 (centres undefined)	?	-16%	35µM*	-27%	-16%	25%
Cc1ccc(Cl)c2c1NC(=O)C2(O)CC(=O)c1ccc(F)cc1 (centres undefined)	-1%	-14%	-12%[59 µM]	2%	-3%	9%
CCOC(=O)CNC(=O)CNC(=O)Cn1ccc2ccccc2c1=O	1%	-5%[57.1 µM]	?	11%	-17%	32%
Cc1cccc(Nc2nc(-c3ccc4c(c3)CCN4S(C)(=O)=O)cs2)c1	35µM*	nt	nt	nt	nt	nt
CC(=O)c1ccc(NC(=S)NCCc2ccc(S(N)(=O)=O)cc2)cc1	-21%	-1%	-24%	-16%	-19%	41%
COc1cc(S(=O)(=O)N2CCN(Cc3cccs3)CC2)ccc1NC(C)=O	-5%	5%	-14%[59 µM]	-8%	3%	38%
O=C(O)C(=O)/C(=C/c1ccsc1)c1ccc2ccccc2n1	8.9µM*	nt	nt	nt	nt	nt
Cc1cc(C)c2nc(NNC(=O)c3ccc(S(=O)(=O)N4CCCC(C)C4)cc3)sc2c1 (centres undefined)	5.6µM*	?	45µM*	8.9µM*	-15%	-22%
O=C(O)Cc1ccc(NC(=O)c2ccc(Cl)c(Cl)c2)cc1	7%	-17%	14%	-15%	-12%	5%
O=C(Cc1ccc(NC(=O)C2CCN(C(=O)c3ccccc3)CC2)cc1)Nc1cccc(C(=O)N2CCCC2)c1	?	3%	nt	nt	-3%	42%
O=C(CSC1=NNC(c2ccccn2)S1)Nc1ccc(C(F)(F)F)cc1 (centres undefined)	2%	40µM*	13%	56µM*	-6%	15%

Assay outcomes: PubChem, National Center for Advancing Translational Sciences (NCATS)
